Unmarked numbers belong to inactive results. Results filed as inconclusive are left out. Active and inactive are the calls of the source. The call rests on the fitted dose curve; in most records, active means well fitted curve in the direction sought with a large enough effect; inconclusive means small, poorly fitted or top-dose-only effect, or another doubt; inactive means no such curve, though single readings can be large; an effect the other way counts as inactive or inconclusive.
Target: Cytochrome P450 3A4 (Homo sapiens) (UniProt P08684)
Sequence (P08684 whole entry, looked up): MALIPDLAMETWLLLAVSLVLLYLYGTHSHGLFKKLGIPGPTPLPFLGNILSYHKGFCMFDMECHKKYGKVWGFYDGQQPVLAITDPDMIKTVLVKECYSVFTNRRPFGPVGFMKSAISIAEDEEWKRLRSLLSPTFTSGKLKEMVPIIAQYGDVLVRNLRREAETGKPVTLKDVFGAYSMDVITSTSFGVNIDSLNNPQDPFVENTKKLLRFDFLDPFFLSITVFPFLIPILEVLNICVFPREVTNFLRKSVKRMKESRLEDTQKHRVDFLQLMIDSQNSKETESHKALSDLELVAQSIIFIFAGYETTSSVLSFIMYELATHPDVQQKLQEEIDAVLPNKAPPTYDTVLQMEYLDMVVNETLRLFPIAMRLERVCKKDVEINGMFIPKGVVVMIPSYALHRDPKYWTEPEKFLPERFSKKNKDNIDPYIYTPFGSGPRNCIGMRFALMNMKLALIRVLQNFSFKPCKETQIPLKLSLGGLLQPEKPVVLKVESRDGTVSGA
Assay: qHTS Assay for Inhibitors and Substrates of Cytochrome P450 3A4 (AID 884); further: on the % scale 0 is the no-effect control and ±100 the full control effect; nearly all actives have a fitted effect of over 50% in size
Conditions: recombinant CYP3A4, Luciferin-PPXE luminescence; series mostly up to 57.1 µM; activity change, negative = inhibition: at the top concentration
Method in brief: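 20 nM human CYP3A4 with 25 uM Luciferin-PPXE (at KM) in 200 mM KPO4, preincubated 10 min with compound; NADPH regeneration started a 60 min RT reaction. Luciferin detected by luminescence, normalized to 57 uM ketoconazole as full inhibition.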

| SMILES | activity change, negative = inhibition | Potency |
| --- | --- | --- |
| O=C(O)c1ccccc1O | -3.54% | – |
| CC(CN1c2ccccc2Sc2ccccc21)N(C)C (stereo unspecified) | -22.3% | – |
| O=C(CCCN1CCN(c2ccccn2)CC1)c1ccc(F)cc1 | – | inactive |
| CN(C)CC[C@@H](c1ccc(Cl)cc1)c1ccccn1 | -2.49% | – |
| CC(COc1ccccc1)NC(C)C(O)c1ccc(O)cc1 (stereo unspecified) | -6.3% | – |
| CCn1cc(C(=O)O)c(=O)c2cnc(N3CCNCC3)nc21 | -3.07% | – |
| CC1(C)OC(=O)NC1=O | 5.94% | – |
| NC(=O)NC(=O)Cc1ccccc1 | -9.28% | – |
| O=C(Oc1ccccc1C(=O)O)c1ccccc1O | -12.3% | – |
| O=c1cc[nH]c(=S)[nH]1 | -14.3% | – |
| Nc1ccc(S(=O)(=O)Nc2ccc(Cl)nn2)cc1 | -25.7% | – |

Target: Cytochrome P450 3A4 (Homo sapiens) (UniProt P08684)
Assay: qHTS Assay for Activators of Cytochrome P450 3A4 (AID 885); further: nearly all actives have a fitted effect of over 65% in size
Conditions: recombinant CYP3A4, Luciferin-PPXE luminescence, 60 min; series mostly up to 57.1 µM; activity change, positive = activation: at the top concentration
Method in brief: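 Signal was normalized against complete inhibition by 57 uM ketoconazole. The reaction used 20nM CYP3A4 with 25uM Luciferin-PPXE, 10-min compound preincubation and a 60-min NADPH-supported step at RT.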

| SMILES | activity change, positive = activation |
| --- | --- |
| CCCCN(CCCC)CCCOC(=O)c1ccc(N)cc1 | -50.5% |
| CCCCN1CCCC[C@H]1C(=O)Nc1c(C)cccc1C | -36.6% [at 25.6 µM] |
| CC1=C(/C=C/C(C)=C/C=C/C(C)=C/C(=O)O)C(C)(C)CCC1 | -37.3% |
| CCN(CC)C(C)CN1c2ccccc2Sc2ccccc21 (stereo unspecified) | -51.1% |
| CC(CN(C)C)CN1c2ccccc2CCc2ccccc21 (stereo unspecified) | -53.5% |
| COc1ccc2c(c1)C(=O)N(CCc1ccc(S(=O)(=O)NC(=O)NC3CCCCC3)cc1)C(=O)C2(C)C | -73.9% [at 25.6 µM] |
| CCN(CC)CCCC(C)Nc1c2ccc(Cl)cc2nc2ccc(OC)cc12 (stereo unspecified) | -74.6% |

Test system: not listed separately
Assay: Confirmation and Secondary Assay for Modulators of Hemoglobin Beta Chain Splicing at IVS2 654 locus (AID 910);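 further: HeLa cells stably carrying EGFP split by mutant beta-globin IVS2-654 intron; per-well total GFP intensity by laser scanning cytometry after 2-day treatment; % of control where 0% means no effect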
Conditions: HeLa EGFP-654 splicing reporter, GFP fluorescence, 48 h; series mostly up to 46.1 µM; activation (splicing correction): at the top concentration
Method in brief: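 Readout: per-well total peak green fluorescence (488 nm ex, 500–520 nm em) from objects 5–250 µm, reflecting correct splicing of an EGFP-654 reporter. Compounds were applied for 2 days at 37 °C to overnight-plated HeLa EGFP-654 cells; controls were DMSO and 500 nM IVS2-654 PNA.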

| SMILES | activation (splicing correction) |
| --- | --- |
| NS(=O)(=O)c1cc2c(cc1C(F)(F)F)NC(Cc1ccccc1)NS2(=O)=O (stereo unspecified) | 6.17% |
| CSc1ccc2c(c1)C(N1CCN(C)CC1)Cc1ccccc1S2 (stereo unspecified) | -3.16% [at 38.3 µM] |
| O=C(O)c1ccccc1O | 4.86% |
| CNCCC(Oc1ccc(C(F)(F)F)cc1)c1ccccc1 (stereo unspecified) | -2.35% |
| CCCCN(CCCC)CCCOC(=O)c1ccc(N)cc1 | 2.86% |
| CC(CN1c2ccccc2Sc2ccccc21)N(C)C (stereo unspecified) | 7.86% |
| O=C(CCCN1CCN(c2ccccn2)CC1)c1ccc(F)cc1 | 2.74% |
| CN1CCOC(c2ccccc2)c2ccccc2C1 (stereo unspecified) | 0.405% |
| CC(C)(C(=O)O)c1ccc(C(O)CCCN2CCC(C(O)(c3ccccc3)c3ccccc3)CC2)cc1 (stereo unspecified) | -1.14% [at 38.3 µM] |
| CSc1ccc2c(c1)N(CCC1CCCCN1C)c1ccccc1S2 (stereo unspecified) | -4.02% |
| CCN(CC)C(C)CN1c2ccccc2Sc2ccccc21 (stereo unspecified) | -7.94% |
| CN(C)CC[C@@H](c1ccc(Cl)cc1)c1ccccn1 | -1.48% |
| CC(COc1ccccc1)NC(C)C(O)c1ccc(O)cc1 (stereo unspecified) | 0.744% |
| CCn1cc(C(=O)O)c(=O)c2cnc(N3CCNCC3)nc21 | -5.22% |
| CC1(C)OC(=O)NC1=O | 6.47% |
| CC(CN(C)C)CN1c2ccccc2CCc2ccccc21 (stereo unspecified) | 2.58% |
| NC(=O)NC(=O)Cc1ccccc1 | 6.58% |
| Cn1cc[nH]c1=S | -1.18% |
| O=C(Oc1ccccc1C(=O)O)c1ccccc1O | 9.6% |
| O=c1cc[nH]c(=S)[nH]1 | 10.5% |
| CNCC(O)c1ccc(O)c(O)c1 (stereo unspecified) | 3.99% |
| Nc1ccc(S(=O)(=O)Nc2ccc(Cl)nn2)cc1 | 7.19% |
| CC1=C(CC(=O)O)c2cc(F)ccc2/C1=C\c1ccc(S(C)=O)cc1 (stereo unspecified) | -0.715% |

Reference: PubChem BioAssay (NCATS)
